Measured potencies and affinities stand elsewhere. Calls of active or inactive are those of the source.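 How the source made its calls: active means cell-killing compounds whose fitted half-effect concentration is at most twice their highest valid dose; inconclusive means flat curve with 30 to 70% signal loss, or poor fit; inactive means the rest.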

The nature of the assay: cytotoxicity in A549 cells, dose response, cytotoxicity control, cell-based, CellTiter-Glo luminescence, cherry-pick (AID 743484). The settings on record: A549 viability, CellTiter-Glo ATP luminescence, 72 h; series mostly up to 26 µM. On the technique in general: ATP-based viability assays read luminescence as a measure of living cells.
For the compound `COc1ccc(Nc2oc(-c3ccco3)nc2S(=O)(=O)c2ccc(F)cc2)cc1`, the outcome was inactive. The value for `Cc1ccc(S(=O)(=O)N2CC[C@H]3[C@H](CO)Nc4ccc(Br)cc4[C@H]32)cc1` was “inactive”; that for `CCn1c(-c2cc(-c3ccc(OC(C)C)cc3)nc3ccccc23)n[nH]c1=S` was “inactive”; that for `Cc1noc(C)c1NC(=O)Nc1ccc2c(c1)C(=O)N([C@H](C)CO)C[C@@H](C)[C@@H](CN(C)C(=O)Nc1ccc3c(c1)OCO3)OCCCC[C@@H](C)O2` was “inactive”. `Cc1ccc(C)c(NC(=O)CSc2nc3nc(-c4cccs4)cc(C(F)(F)F)c3c(=O)[nH]2)c1`: the compound was called inactive.

The values are drawn from PubChem BioAssay AID743484 (Broad Institute, 2014).
